Most compounds without a hit are left out; they make up all but 5.4% or so of the library.
Lassa entry inh: inhibitors of Lassa virus binding or cell entry; Lassa virus pseudotype entry inhibition, cell reporter; AID 540256; actives 1.2% (n = 300,000); Potency, µM (titrated, usually from 37.9 µM), without a hit: top-dose activity change, negative = inhibition, hits mostly inhibitors; calls by dose curve; tested in HEK293 cells; also: nearly all actives have a fitted effect of over 50% in size
Vaccinia Venus: vaccinia inhibition (Venus reporter); actives 0.46% (n = 330,000); AID 720580; Vaccinia virus Venus reporter expression, fluorescence; Potency, µM (highest dose often 36.5 µM), for the others: top-dose activity change, negative = inhibition, hits mostly inhibitors; calls by dose curve; tested in A549 cells; also: nearly all actives have a fitted effect of over 30% in size
Marburg entry inh: inhibitors of Marburg virus binding or cell entry; actives 1.8% (n = 300,000); Potency, µM (top dose mostly 37.8 µM), for inactives: at the top dose activity change, negative = inhibition, actives largely listed as inhibitors; Marburg virus pseudotyped entry inhibition, cell reporter; calls by dose curve; tested in HEK293 cells
FMDV inh: antivirals against foot and mouth disease virus. Potency, µM (doses to about 57.9 µM), for the others: at the top dose activity change, negative = inhibition, hits mostly inhibitors. FMDV antiviral cell-based qHTS. actives 1.2% (n = 410,000). AID 1159524; calls by dose curve; tested in HEK293T cells; also: read-out not given here; nearly all actives have a fitted effect of over 45% in size
Sm TGR inh: inhibitors of Schistosoma mansoni thioredoxin glutathione reductase; Q962Y6; purified TGR, DTNB reduction, TNB absorbance 405 nm; Potency, µM (doses to about 114 µM), for inactives: top-dose activity change, negative = inhibition, usual class: inhibitors; actives 3% (n = 360,000); active = well fitted inhibition curve with a large enough effect; inconclusive = small, poorly fitted or top-dose-only effect; inactive = no such curve, though single readings can be large or run the other way; also: nearly all actives have a fitted effect of over 60% in size
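First, TGR (20 nM dispensed) and NADPH were mixed with compound. Second, a 15 min room-temperature incubation followed. Third, further NADPH and then DTNB were added to start the reaction. Finally, TNB absorbance was monitored kinetically.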
Vaccinia mCherry: inhibitors of vaccinia virus infection (mCherry reporter signal) | Vaccinia virus mCherry reporter infection, fluorescence | Potency, µM (titrated, usually from 36.5 µM), for inactives: at the highest dose activity change, negative = inhibition, hits mostly inhibitors | actives 0.63% (n = 310,000) | AID 720579; calls by dose curve; tested in A549 cells; also: nearly all actives have a fitted effect of over 35% in size
* marks the source's active call; other numbers are inactive results; i = inactive; ? = inconclusive; . = no result shown; [ ] = dose if it differs, or a comment. % is scaled to controls: 0 for no effect and ±100 for the full control effect; potency is read from the fitted curve at half-maximal effect.

SMILES | Lassa entry inh | Vaccinia Venus | Marburg entry inh | FMDV inh | Sm TGR inh | Vaccinia mCherry
Cc1ccc(-c2cc(Cc3ccccc3)c(=O)[nH]n2)cc1 | 2.5µM* | -26% | 1% | -9% | 7% | ?
COc1ccc(-c2cc(C(=O)N/N=C/c3ccc4c(c3)OCO4)c3ccccc3n2)c(OC)c1 | 2.5µM* | 6% | 4µM* | -6% | 13% | ?
CCN(CC)CCN1C(=O)C(=O)/C(=C(/O)c2ccc(OCC(C)C)cc2)C1c1ccncc1 (configuration not stated) | . | . | -2% | . | -6% | .
COc1ccc(C(CCNC(C)c2ccccc2)c2ccc(F)cc2)cc1 (configuration not stated) | ? | ? | ? | 31% | 1% | 11µM*
Oc1cccc2ccc(Nc3ccccn3)nc12 | 23µM* | . | ? | 0% | 3% | .
O=C(c1cc2ccccc2o1)N(Cc1ccco1)Cc1cccs1 | -10% | -10% | -4% | -15% | 32µM* | -17%
CCOC(=O)c1c(C)nc2sc(C(=O)Nc3ccccc3)c(N)c2c1-c1ccc(OC)cc1 | 8.9µM* | ? | ? | 0% | -3% | .
COC(=O)C1=C(C(=O)OC)[C@@H]2N(C)c3ccccc3[C@@]23C[C@@H](CO)N(C(=O)NC2CCCCC2)C3=N1 | . | . | -2%[14.2 µM] | . | . | .
CCN1C(=O)[C@@H]2[C@H]3[C@H](O)[C@H](O)CC(=NO[C@H](C)CN4CCCc5nc(C)c(C)cc54)[C@@H]3CC[C@H]2C1=O | . | . | 2%[14.2 µM] | . | . | .
CCOC(=O)c1cnc2c(Cl)cc(Cl)cc2c1NCCCN1CCOCC1 | . | . | . | -29% | 13µM* | .
Cc1cccc(CS(=O)(=O)c2ncc(Cl)c(C(=O)NCc3ccc4c(c3)OCO4)n2)c1 | . | . | . | 32µM* | 6.3µM* | .
O=C(N/N=C/c1c(O)n(Cc2ccccc2)c(=O)[nH]c1=O)c1ccccc1O | ? | 15% | ? | 7% | 25µM* | 36%
O=C(c1ccc(F)cc1)[C@@H]1[C@@H](C(=O)c2ccccc2)[C@@]2(C(=O)Nc3ccccc32)[C@H]2c3ccccc3C=CN12 | -5% | . | ? | . | 45µM* | .
CC(=O)N(C)Cc1ccc(C(=O)CSc2nnc(C3CC3)n2C2CC2)cc1 | -19% | -3% | ? | -6% | -3% | -16%
Cc1[nH]c2ccccc2c1/C=C/c1cc[n+](C)cc1 | ? | 27% | -8% | -20% | 0% | -22%
COc1ccc(S(=O)(=O)Nc2cc3c4c(oc3c3ccccc23)CC(C)(C)CC4=O)cc1 | ? | . | 15µM* | 20% | -5% | .
Cc1ccc(-c2nnc3ccc(SCC(=O)NCc4ccco4)nn23)cc1 | 10% | . | 13% | 10% | 50µM* | .
COCCOC(=O)C1=C(C)NC(=O)NC1c1ccc(-c2cc(Cl)ccc2Cl)o1 (configuration not stated) | ? | -9% | ? | -30% | 18µM* | -2%
CC(=O)CCc1oc2c([N+](=O)[O-])cccc2c1-c1ccc(C)o1 | . | . | . | -26% | 11µM* | .
CC(C)Cc1nc2cc(NS(=O)(=O)N(C)C)cc(C(=O)N3CC4(C)CC3CC(C)(C)C4)c2n1C (configuration not stated) | . | 15% | . | 23% | . | -2%
Cc1cccc(-n2c(C)nc3cc(C(=O)NCC4CCCO4)ccc32)c1 (configuration not stated) | . | . | . | 16% | 3% | .
CC1OC2(C)OC(=N)C1(C#N)C(C#N)(C#N)C2c1ccccc1 (configuration not stated) | ? | 60% | ? | ? | ? | 6%
COC(=O)C1=C(C)NC(=S)NC1c1ccc(-c2cccc(Cl)c2)o1 (configuration not stated) | -32% | -2% | ? | -6% | 8.9µM* | -12%
COc1ccc2c(c1)CC(C(=O)NCCCN1CCN(c3ccc(F)cc3)CC1)CO2 (configuration not stated) | -8%[46.1 µM] | -27% | . | -18% | -10% | -17%
COc1cc2nc(CCc3nc4cc(OC)c(OC)cc4[nH]3)[nH]c2cc1OC | . | -3% | . | . | . | i
SMILES | Lassa entry inh | Vaccinia Venus | Marburg entry inh | FMDV inh | Sm TGR inh | Vaccinia mCherry
O=C(NCc1ccccc1)C(=O)NCC(c1ccc2c(c1)OCO2)N1CCOCC1 (configuration not stated) | 0%[46.1 µM] | -5% | . | -11% | -2% | 0%
COc1ccc(CNc2oc(Cc3cccc4ccccc34)nc2C#N)cc1 | 18µM* | -26% | ? | -5% | -3% | .
COc1ccc(-c2noc(CSc3nnc(Cc4ccccc4)n3-c3ccc(Cl)cc3)n2)cc1 | 4.1µM* | . | ? | -20% | 14% | .
CSc1cccc(NC(=O)C2CCCN(C(=O)c3cnn(-c4ccc(F)cc4)c3-n3cccc3)C2)c1 (configuration not stated) | -14%[46.1 µM] | ? | . | ? | 6% | -25%
CN(C)C/C(Cl)=C(\Cl)c1ccccc1 | -8% | -4% | 4% | -22% | 20µM* | .
COC(=O)N1C(=O)[C@@](c2ccccc2)(C(C)C)N1C(=O)OC | . | ? | . | ? | 35µM* | ?
Cc1cc(O)c(C(c2cccc(F)c2)N2CCN(c3ccccc3)CC2)c(=O)n1Cc1ccco1 (configuration not stated) | 8%[46.1 µM] | -9% | . | 0% | 3.2µM* | -8%
O=C(NCC(c1cccnc1)N1CCN(c2ccc(F)cc2)CC1)c1cccc(Cl)c1 (configuration not stated) | -20% | ? | ? | 25µM* | -14% | -3%[1.46 µM]
Cc1c([N+](=O)[O-])c2ccc(O)cc2n1-c1ccccc1 | . | . | . | -2% | -14% | .
Cc1cc(C)c(S(=O)(=O)c2ccccc2)c(OC(=O)c2ccc(Cl)cc2Cl)n1 | -25% | -23% | -22%[46.1 µM] | -23% | 23% | -14%
COc1cc(C(=O)ONC(=O)c2ccc(OC(F)F)cc2)cc(OC)c1OC | 9.2µM* | -7% | ? | -19% | -7% | -19%
CC(C)COc1ccc(C(=O)Nc2cc(S(=O)(=O)N3CCOCC3)ccc2N2CCCC2)cc1 | . | . | . | -20% | -2% | .
Cc1ccc(NC(=O)N2CC3CCCN3c3ccccc32)cc1C (configuration not stated) | ? | -1% | ? | -17% | -12% | 4%
CCOc1ccc(NC(=O)c2c(NCc3ccc(C)o3)sc3c2CCCCC3)cc1 | 11%[46.1 µM] | -3%[7.34 µM] | . | -12% | 8.9µM* | -8%[7.34 µM]
Cc1ccc(N2C(=O)C3C4C=CC(CNC(=S)Nc5ccc(Cl)cc5)(O4)C3C2=O)cc1 (configuration not stated) | ? | -14% | ? | -1% | 7.1µM* | -26%
Cc1cccc2cc(CN(C(=O)c3ccc(C(F)(F)F)cc3)C3CC3)c(N3CCC(O)CC3)nc12 | . | 1% | . | -11% | . | -12%
CC(C)(C)OC(=O)N(CCc1ccccc1)Cc1ccc(OCc2cccc(NC(=O)C3CCCC3)c2)cc1 | . | -11% | . | -24% | . | 0%
COc1ccc(OC)c(N(CC(=O)NCCSCc2ccco2)S(=O)(=O)c2ccc(OC)c(OC)c2)c1 | -15% | -13% | 15% | -27% | -25% | -23%
O=C(Nc1ccc2nn(-c3ccccc3)nc2c1)c1ccc(-c2cccc(Cl)c2)o1 | -2%[46.1 µM] | ? | . | -11% | 8.9µM* | -27%
